AGP1 TOR yeast – modulators of AGP1-GFP expression in yeast TOR pathway, primary screen, cell-based, multiplex flow cytometry, S. cerevisiae, MLPCN library | 0.02% of 320,000 active | GFP response vs DMSO, % at 10 µM | 3 h; GFP as percent of DMSO wells;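 active = GFP response relative to DMSO above a set limit, near screen average plus 3 SD, cut at about 150% in these data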;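 also: median GFP channel fluorescence of the gated AGP1 strain per well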
Efflux pump mplx – inhibitors of Candida efflux pumps in yeast, primary screen, S. cerevisiae, Nile Red, multiplex | S. cerevisiae Candida pump triplex | inhibition, % at 10 µM | 0.44% of 330,000 active;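 active = plate passing quality check with inhibition over a set limit, or well fluorescence over plate mean plus 4 SD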;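 also: Nile Red retained in pooled yeast measured as flow cytometry median fluorescence; higher means more Nile Red kept so more efflux inhibition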
RPL19A TOR yeast – RPL19A-GFP expression modulators in yeast, primary screen, cell-based, S. cerevisiae, multiplex flow cytometry, MLPCN | S. cerevisiae RPL19A-GFP strain, 3 h; stronger effect = lower value | percent response vs DMSO, % at 10 µM | 0.3% of 330,000 active;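 active = percent response vs DMSO below 50%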;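 also: median channel GFP fluorescence of the barcoded RPL19A-GFP strain; lower means less RPL19A-GFP as with rapamycin TOR inhibition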
CIT2-GFP yeast – modulators of CIT2-GFP expression in yeast, primary screen, S. cerevisiae, GFP fusion, multiplex flow cytometry, MLPCN library. S. cerevisiae CIT2-GFP strain, 3 h; 100 means same as DMSO wells. 0.065% of 320,000 active. GFP response vs DMSO, % at 10 µM. AID 2029, 2009;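 active = GFP response relative to DMSO above a set limit, near the screen mean plus 3 SD, cut at about 150% in these data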;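 also: ratio of well median GFP fluorescence to mean of DMSO wells on the plate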
MEP2 TOR yeast – modulators of MEP2-GFP levels in yeast, primary screen, S. cerevisiae, multiplex flow cytometry, MLPCN library | S. cerevisiae MEP2-GFP strain, 3 h; 100% = DMSO control level | GFP response vs DMSO, % at 10 µM | 0.51% of 330,000 active;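 active = GFP response versus DMSO above a set limit, roughly screen mean plus 3 SD, cut at about 180% in these data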;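 also: median GFP fluorescence of the barcode-gated MEP2-GFP cells per well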
LAP4-GFP MLPCN – modulators of LAP4-GFP expression in yeast, primary screen, S. cerevisiae, multiplex flow cytometry, MLPCN library. AID 2023, 2009. 3 h; median GFP as percent of DMSO wells. 0.34% of 320,000 active. GFP response vs DMSO, % at 10 µM;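 active = GFP response vs DMSO above a set limit, about the screen mean plus 3 SD, cut at about 150% in these data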
Cmpd fluor yeast – compound fluorescence in yeast efflux pump counter-screen. shares compounds with Efflux pump mplx. S. cerevisiae AD/pABC3, flow cytometry. fluorescence ratio to DMSO, % at 10 µM. 4% of 1,700 active. AID 588517;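 active = fluorescence ratio to DMSO above its plate's cutoff, the plate mean ratio plus 5 SD, cut at about 210% in these data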;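 also: unstained yeast with no Nile Red so the signal is compound autofluorescence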
Mdr1 pump inh – inhibitors of Candida albicans Mdr1 efflux, confirmation, flow cytometry, singleplex, Cherry Pick1 set | shares compounds with Efflux pump mplx | S. cerevisiae AD/CaMDR1, Nile Red efflux | inhibition, % at 10 µM | 1% of 1,700 active | AID 588518, 2011; in the data active = inhibition above about 26%;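 also: higher means more Nile Red retained so more efflux inhibition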
Cdr2 pump inh – inhibitors of Candida albicans Cdr2 efflux pump, confirmation, S. cerevisiae AD/CaCDR2, flow cytometry, cherry pick 1, singleplex; shares compounds with Efflux pump mplx; Nile Red retention; Nile Red retention ratio vs DMSO, % at 10 µM; 4% of 1,700 active; AID 588520, 2011; in the data active = Nile Red retention ratio vs DMSO above about 190%;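 also: higher ratio means more blocking of Cdr2 efflux of the dye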
CaCdr1 efflux inh – inhibitors of Candida albicans Cdr1 efflux pump, confirmation, S. cerevisiae AD/CaCDR1, flow cytometry, cherry pick 1, singleplex. shares compounds with Efflux pump mplx. Nile Red efflux. inhibition, % at 10 µM. 1% of 1,700 active. AID 588522, 2011;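 active = inhibition above the screen-wide mean plus twice its standard deviation, cut at about 32% in these data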
Numbers stand for hits. Most compounds without a hit are left out; they make up all but 1.3% or so of the library.

`Cc1nc(-c2ccc3c(c2)OCCO3)cs1` gave AGP1 TOR yeast inactive, Efflux pump mplx inactive, RPL19A TOR yeast inactive, CIT2-GFP yeast inactive, MEP2 TOR yeast inactive and LAP4-GFP MLPCN inactive.
For Cc1ccccc1-c1nc(CS(=O)(=O)CC(=O)NCc2ccco2)c(C)o1 the results were AGP1 TOR yeast inactive, Efflux pump mplx inactive, RPL19A TOR yeast inactive, CIT2-GFP yeast inactive, MEP2 TOR yeast inactive and LAP4-GFP MLPCN inactive.
O=c1c2ccccc2nc(/C=C/c2ccc([N+](=O)[O-])cc2)n1CCCO was read as AGP1 TOR yeast inactive, Efflux pump mplx inactive, RPL19A TOR yeast inactive, CIT2-GFP yeast inactive, MEP2 TOR yeast inactive and LAP4-GFP MLPCN inactive.
Cc1c(/C=N/O)c2ccccn2c1C(=O)c1ccc(F)cc1 was read as AGP1 TOR yeast inactive, Efflux pump mplx 1.7, RPL19A TOR yeast inactive, CIT2-GFP yeast inactive, MEP2 TOR yeast inactive, LAP4-GFP MLPCN inactive, Cmpd fluor yeast inactive, Mdr1 pump inh inactive, Cdr2 pump inh inactive and CaCdr1 efflux inh inactive.
Screening O=C(Cn1c2ccc(F)cc2c2nc3n(c(=O)c21)CCS3)Nc1ccccc1F returned AGP1 TOR yeast inactive, Efflux pump mplx 0.4, RPL19A TOR yeast inactive, CIT2-GFP yeast inactive, MEP2 TOR yeast inactive, LAP4-GFP MLPCN inactive, Cmpd fluor yeast 480, Mdr1 pump inh inactive, Cdr2 pump inh inactive and CaCdr1 efflux inh inactive.
Cc1sc2ncnc(SCC(=O)NC(C)C(C)C)c2c1C (configuration not stated) was read as AGP1 TOR yeast inactive, Efflux pump mplx 0.8, RPL19A TOR yeast inactive, CIT2-GFP yeast inactive, MEP2 TOR yeast inactive, LAP4-GFP MLPCN inactive, Cmpd fluor yeast inactive, Mdr1 pump inh inactive, Cdr2 pump inh inactive and CaCdr1 efflux inh inactive.
For O=C(Nc1ccc(Cl)cc1)C1CCCN(c2cnccn2)C1 (configuration not stated) the results were AGP1 TOR yeast inactive, Efflux pump mplx inactive, RPL19A TOR yeast inactive, CIT2-GFP yeast inactive, MEP2 TOR yeast inactive and LAP4-GFP MLPCN inactive.
Screening O=C(NCC1CCCO1)C1CCCN(S(=O)(=O)c2cccc(C(F)(F)F)c2)C1 (configuration not stated) returned AGP1 TOR yeast inactive, Efflux pump mplx 1.3, RPL19A TOR yeast inactive, CIT2-GFP yeast inactive, MEP2 TOR yeast inactive, LAP4-GFP MLPCN inactive, Cmpd fluor yeast inactive, Mdr1 pump inh inactive, Cdr2 pump inh inactive and CaCdr1 efflux inh inactive.
Screening COc1cc(-c2noc(C)c2C#CC2(O)CCCCC2)cc(OC)c1OC returned AGP1 TOR yeast inactive, Efflux pump mplx inactive, RPL19A TOR yeast inactive, CIT2-GFP yeast inactive, MEP2 TOR yeast inactive and LAP4-GFP MLPCN inactive.
`Cc1ccc(CNC(=O)C(=O)NCC2OCCN2S(=O)(=O)c2ccc(C)cc2)cc1` (configuration not stated) gave AGP1 TOR yeast inactive, Efflux pump mplx inactive, RPL19A TOR yeast inactive, CIT2-GFP yeast inactive, MEP2 TOR yeast inactive and LAP4-GFP MLPCN inactive.
Screening Cc1cc(C)cc(NC(=O)C2C3C=CC4(O3)C2C(=O)N(CCCN2CCCCC2)C4C(=O)NC2CCCCC2)c1 (configuration not stated) returned AGP1 TOR yeast inactive, Efflux pump mplx inactive, RPL19A TOR yeast inactive, CIT2-GFP yeast inactive, MEP2 TOR yeast inactive and LAP4-GFP MLPCN inactive.
Screening CN(C)S(=O)(=O)c1cccc(NC(=O)CN2C(=O)NC3(CCc4ccccc4C3)C2=O)c1 (configuration not stated) returned AGP1 TOR yeast inactive, Efflux pump mplx inactive, RPL19A TOR yeast inactive, CIT2-GFP yeast inactive, MEP2 TOR yeast inactive and LAP4-GFP MLPCN inactive.
Screening Cc1ccc(NC(=S)NCc2ccc(Cl)cc2)c(OC(F)F)c1 returned AGP1 TOR yeast inactive, Efflux pump mplx inactive, RPL19A TOR yeast inactive, CIT2-GFP yeast inactive, MEP2 TOR yeast inactive and LAP4-GFP MLPCN inactive.
Screening COc1cc2c(=O)n(Cc3ccco3)c(=O)n(CC(=O)c3ccc(Br)cc3)c2cc1OC returned AGP1 TOR yeast inactive, Efflux pump mplx inactive, RPL19A TOR yeast inactive, CIT2-GFP yeast inactive, MEP2 TOR yeast inactive and LAP4-GFP MLPCN inactive.
Screening COc1ccc(CNC(=O)C(=O)NCC2OCCN2S(=O)(=O)c2ccccc2)cc1 (configuration not stated) returned AGP1 TOR yeast inactive, Efflux pump mplx inactive, RPL19A TOR yeast inactive, CIT2-GFP yeast inactive, MEP2 TOR yeast inactive, LAP4-GFP MLPCN inactive, Cmpd fluor yeast inactive, Mdr1 pump inh inactive, Cdr2 pump inh inactive and CaCdr1 efflux inh inactive.
Cc1ccc(NC(=O)CSc2nc(C)c(Cc3ccccc3)c(=O)[nH]2)cc1 was read as AGP1 TOR yeast inactive, Efflux pump mplx inactive, RPL19A TOR yeast inactive, CIT2-GFP yeast inactive, MEP2 TOR yeast inactive and LAP4-GFP MLPCN inactive.
Screening COc1ccc(OC)c(CNn2c(-c3cccc(C)c3)nc3ccccc3c2=O)c1 returned AGP1 TOR yeast inactive, Efflux pump mplx 0.7, RPL19A TOR yeast inactive, CIT2-GFP yeast inactive, MEP2 TOR yeast inactive, LAP4-GFP MLPCN inactive, Cmpd fluor yeast inactive, Mdr1 pump inh inactive, Cdr2 pump inh inactive and CaCdr1 efflux inh inactive.
`O=C(c1cccc(N2CCCC2=O)c1)N1CCN(c2cccc(Cl)c2)CC1` gave AGP1 TOR yeast inactive, Efflux pump mplx inactive, RPL19A TOR yeast inactive, CIT2-GFP yeast inactive, MEP2 TOR yeast inactive and LAP4-GFP MLPCN inactive.
CCOCCCNC(=O)/C(C#N)=C/c1ccc(-c2ccc(S(=O)(=O)N3CCOCC3)cc2)o1 was read as AGP1 TOR yeast inactive, Efflux pump mplx inactive, RPL19A TOR yeast inactive, CIT2-GFP yeast inactive, MEP2 TOR yeast inactive and LAP4-GFP MLPCN inactive.
Screening CC(C)(C)c1ccc(OCCOc2ccc(C(C)(C)C)cc2NC=O)c(NC=O)c1 returned AGP1 TOR yeast inactive, Efflux pump mplx 0.6, RPL19A TOR yeast inactive, CIT2-GFP yeast inactive, MEP2 TOR yeast inactive, LAP4-GFP MLPCN inactive, Cmpd fluor yeast inactive, Mdr1 pump inh inactive, Cdr2 pump inh inactive and CaCdr1 efflux inh inactive.
